# Experimental data reported in PubChem BioAssay (NCATS).
# Inconclusive results are not listed. Where a call stands in place of a potency, no number is given. The source made the active and inactive calls. Unless noted, calls come from the whole dose curve; as a rule, active = well fitted curve in the direction sought with a large enough effect; inconclusive = small, poorly fitted or top-dose-only effect, or another doubt; inactive = no such curve, though single readings can be large; an effect the other way counts as inactive or inconclusive.
# Columns and labels:
# [1] = target: Ubiquitin carboxyl-terminal hydrolase 1 (Homo sapiens) (UniProt O94782); experiment: Inhibitors of USP1/UAF1: Pilot qHTS (AID 504865);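 note: rhodamine fluorescence freed from ubiquitin-rhodamine substrate followed over time; top concentration of the series differs between compounds; nearly all actives have a fitted effect of over 35% in size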
# In short: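 Deubiquitinase activity followed as kinetic rhodamine fluorescence release from 150 nM Ub-Rho. 1 nM USP1/UAF1 with compound, after 15 min room-temperature preincubation, in HEPES pH 7.8 buffer containing TCEP, EDTA, BSA and Tween-20.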
# [2] = target: Luciferin 4-monooxygenase (Photinus pyralis) (UniProt P08659); experiment: Biochemical firefly luciferase enzyme assay for NPC (AID 624030); note: nearly all actives have a fitted effect of over 70% in size; note: potency is the fitted concentration of half-maximal effect
# In short: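 Direct inhibition of firefly luciferase enzyme (10 nM final, 50 mM Tris Acetate) assessed by luminescence within 5 minutes. Percent activity scaled between DMSO and PTC124 positive control, with concentration-effect curves classified by fit quality and response.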
# [3] = S16 Schwann cell viability assay (CellTiter-Glo assay) (AID 624031);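 note: native untransfected S16 rat Schwann cells; cellular ATP luminescence as a viability measure; nearly all actives have a fitted effect of over 70% in size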
# In short: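 Following overnight culture in 10% FBS DMEM, parental S16 rat Schwann cells are dosed for 24 h at 37 °C. Viability is read as CellTiter-Glo luminescence and expressed as % activity relative to DMSO (0%) and no-cell wells.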
# [4] = S16 Schwann cell PMP22 intronic element firefly luciferase assay (AID 624032); note: nearly all actives have a fitted effect of over 30% in size; note: potency is the fitted concentration of half-maximal effect
# In short: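 Luciferase reporter of PMP22 intronic-element expression in stably transfected S16 rat Schwann cells, read by ONE-Glo luminescence after 24 h compound exposure at 37 C. Activity scaled between DMSO (0%) and positive-control PTC124; concentration-effect curves quality-classified.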
# [5] = S16 Schwann cell PMP22 intronic element beta-lactamase assay (AID 624044; calls by dose curve; note: nearly all actives have a fitted effect of over 15% in size); settings: S16 rat Schwann cells, PMP22 element beta-lactamase FRET, 24 h; ratio activity, negative = inhibition: at 38.3 µM (top of the series)
# In short: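 Rat S16 Schwann cells with beta-Lac driven by a PMP22 intronic element, compound-treated 24 h at 37 °C. LiveBLAzer FRET B/G read: 460 nm normalized to potassium clavulanate vs DMSO; 535 nm FRET as viability; concentration-effect curves classified.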
# W2 = experiment: qHTS profiling for inhibitors of Plasmodium falciparum proliferation (AID 504749); note: nearly all actives have a fitted effect of over 60% in size; settings: P. falciparum in erythrocytes, SYBR Green DNA, 72 h; series mostly up to 28.7 µM
# In short: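 Three-day growth assay of blood-stage parasites in erythrocytes (0.3% parasitemia, 2.5% hematocrit) at 37 C, 5% CO2, quantified by SYBR Green DNA staining after overnight detergent lysis.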
# [6] = target: Cytochrome P450 3A4 (Homo sapiens) (UniProt P08684); experiment: qHTS Assay for Inhibitors and Substrates of Cytochrome P450 3A4 (AID 884); note: nearly all actives have a fitted effect of over 50% in size
# In short: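 20 nM human CYP3A4 with 25 uM Luciferin-PPXE (at KM) in 200 mM KPO4, preincubated 10 min with compound; NADPH regeneration started a 60 min RT reaction. Luciferin detected by luminescence, normalized to 57 uM ketoconazole as full inhibition.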
# [7] = Confirmation and Secondary Assay for Modulators of Hemoglobin Beta Chain Splicing at IVS2 654 locus (AID 910);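 note: HeLa cells stably carrying EGFP split by mutant beta-globin IVS2-654 intron; per-well total GFP intensity by laser scanning cytometry after 2-day treatment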
# In short: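 Readout: per-well total peak green fluorescence (488 nm ex, 500–520 nm em) from objects 5–250 µm, reflecting correct splicing of an EGFP-654 reporter. Compounds were applied for 2 days at 37 °C to overnight-plated HeLa EGFP-654 cells; controls were DMSO and 500 nM IVS2-654 PNA.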
# [8] = Confirmation and Secondary Assay for Modulators of Hemoglobin Beta Chain Splicing at IVS2 705 locus (AID 930);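 note: HeLa cells stably expressing the EGFP-705 splicing reporter; GFP fluorescence per well restored by corrected splicing of the IVS2-705 intron in EGFP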
# In short: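 HeLa IVS2-705 EGFP reporter cells, 500/well, compound 2 d at 37C; correct splicing yields fluorescent EGFP. Control: 500 nM antisense PNA. Read-out: total peak GFP intensity.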
# Luciferin 4-monooxygenase (Photinus pyralis), sequence (P08659 whole entry, looked up): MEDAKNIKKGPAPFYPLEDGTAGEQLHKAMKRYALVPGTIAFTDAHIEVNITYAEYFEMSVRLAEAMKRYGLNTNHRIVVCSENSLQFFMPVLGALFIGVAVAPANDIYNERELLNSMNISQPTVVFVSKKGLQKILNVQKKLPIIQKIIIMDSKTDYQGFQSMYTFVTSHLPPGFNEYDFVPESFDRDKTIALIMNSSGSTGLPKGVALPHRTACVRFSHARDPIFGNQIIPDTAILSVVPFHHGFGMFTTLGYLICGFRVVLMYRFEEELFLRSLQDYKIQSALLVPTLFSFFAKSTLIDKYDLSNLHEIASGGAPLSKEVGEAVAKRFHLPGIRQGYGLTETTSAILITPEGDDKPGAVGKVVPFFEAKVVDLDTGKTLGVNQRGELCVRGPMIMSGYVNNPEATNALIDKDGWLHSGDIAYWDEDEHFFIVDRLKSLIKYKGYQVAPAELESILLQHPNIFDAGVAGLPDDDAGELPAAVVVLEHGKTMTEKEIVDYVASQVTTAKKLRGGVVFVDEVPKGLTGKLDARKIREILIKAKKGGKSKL
# Ubiquitin carboxyl-terminal hydrolase 1 (Homo sapiens), sequence (O94782 whole entry, looked up): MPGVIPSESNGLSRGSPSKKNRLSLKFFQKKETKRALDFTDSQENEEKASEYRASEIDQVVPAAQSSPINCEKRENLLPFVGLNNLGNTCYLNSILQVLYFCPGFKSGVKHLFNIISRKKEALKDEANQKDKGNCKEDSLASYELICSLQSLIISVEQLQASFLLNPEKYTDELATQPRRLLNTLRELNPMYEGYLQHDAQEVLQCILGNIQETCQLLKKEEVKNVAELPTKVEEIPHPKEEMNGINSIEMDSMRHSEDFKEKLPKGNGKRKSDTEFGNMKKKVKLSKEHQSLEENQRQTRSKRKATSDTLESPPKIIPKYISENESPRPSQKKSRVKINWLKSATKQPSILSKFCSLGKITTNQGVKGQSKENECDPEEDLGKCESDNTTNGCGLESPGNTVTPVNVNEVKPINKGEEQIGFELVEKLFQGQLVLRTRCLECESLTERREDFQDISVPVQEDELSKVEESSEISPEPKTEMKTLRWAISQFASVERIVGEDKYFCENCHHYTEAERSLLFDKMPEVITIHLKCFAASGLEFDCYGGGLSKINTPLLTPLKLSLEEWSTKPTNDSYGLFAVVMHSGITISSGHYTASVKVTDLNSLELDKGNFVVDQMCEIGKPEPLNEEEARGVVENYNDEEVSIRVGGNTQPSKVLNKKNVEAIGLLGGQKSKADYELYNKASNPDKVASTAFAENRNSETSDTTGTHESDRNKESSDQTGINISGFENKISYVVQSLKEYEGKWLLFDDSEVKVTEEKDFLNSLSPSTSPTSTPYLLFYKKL
# Cytochrome P450 3A4 (Homo sapiens), sequence (P08684 whole entry, looked up): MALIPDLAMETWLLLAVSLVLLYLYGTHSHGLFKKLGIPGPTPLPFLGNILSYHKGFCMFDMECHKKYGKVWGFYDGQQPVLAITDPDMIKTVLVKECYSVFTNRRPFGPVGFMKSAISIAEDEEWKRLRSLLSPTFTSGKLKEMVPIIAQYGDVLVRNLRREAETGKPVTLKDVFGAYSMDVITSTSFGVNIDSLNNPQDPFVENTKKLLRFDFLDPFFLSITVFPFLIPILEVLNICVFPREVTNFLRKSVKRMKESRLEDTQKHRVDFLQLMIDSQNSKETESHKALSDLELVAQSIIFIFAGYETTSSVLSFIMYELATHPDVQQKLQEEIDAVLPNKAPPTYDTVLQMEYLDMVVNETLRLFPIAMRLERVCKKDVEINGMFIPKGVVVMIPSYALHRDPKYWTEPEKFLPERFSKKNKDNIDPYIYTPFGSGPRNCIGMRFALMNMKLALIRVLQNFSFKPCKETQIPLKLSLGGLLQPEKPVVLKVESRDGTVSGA
SMILES,Potency [1],Potency [2],Potency [3],Potency [4],Potency [5],Potency (W2),Potency [6],Potency [7],Potency [8]
CCN(CC)C(=O)Nc1ccc(OC[C@H](O)CNC(C)(C)C)c(C(C)=O)c1,inactive,inactive,inactive,inactive,inactive,inactive,,,
CCCCC/C(C=O)=C/c1ccccc1,inactive,,inactive,inactive,inactive,inactive,,,
O=c1[nH]c(=O)n(C2C[C@H](O)[C@@H](CO)O2)cc1C(F)(F)F (some centres undefined),inactive,inactive,,510 nM (active),,inactive,,,
CCN1CCN(C(=O)NC(C(=O)NC2C(=O)N3C(C(=O)O)=C(CSc4nnnn4C)CSC23)c2ccc(O)cc2)C(=O)C1=O (centres undefined),inactive,inactive,,inactive,,inactive,inactive,inactive,inactive
Cc1ccc(Nc2ncccc2C(=O)O)cc1C,inactive,11.4 µM (active),inactive,inactive,inactive,inactive,,,
O=C1NC(=O)C2C3C=CC(C3)C12 (centres undefined),inactive,inactive,,inactive,inactive,inactive,,,
C[C@]12CC[C@@H]3c4ccc(O)cc4CC[C@H]3[C@@H]1C[C@H](O)C2O (some centres undefined),inactive,inactive,inactive,inactive,inactive,inactive,,,
O=C1CC[C@H](C(=O)N[C@@H]2C[C@H]2c2ccccc2)N1,,inactive,inactive,inactive,inactive,inactive,,,
COC(c1ccccc1)(c1ccccc1)C(Oc1nc(C)cc(C)n1)C(=O)O (centres undefined),,inactive,inactive,inactive,inactive,inactive,,,
CC1(C)SC2C(NC(=O)C(C(=O)O)c3ccccc3)C(=O)N2C1C(=O)O (centres undefined),inactive,inactive,,inactive,inactive,inactive,,inactive,inactive
CO/N=C(/C(=O)N[C@@H]1C(=O)N2C(C(=O)O)=C(C[n+]3ccc(N)n3CCO)CS[C@H]12)c1csc(N)n1,inactive,,,inactive,,inactive,,,
